Data reported in PubChem BioAssay AID1159580 (chemical genetic matrix, 2015).
The campaign covered roughly 5,500 compounds. About 2,000 (36%) were called active. Another 18% or so got no clear call; they are omitted. No stated cut-off is given here; in the data, active means normalized growth mostly below about 0.91 (no sharp cut-off); inconclusive means no clear call, values can overlap the other calls; inactive means mostly above about 0.92. Some of the results follow.

Experiment: chemical genetic growth profiling, strain panel (AID 1159580);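 further: tested at 20 µM; growth read once vehicle control cultures reached saturation at 30 °C; 1 = growth at the plate median or of vehicle wells; lower values mean less growth of the strain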
Settings: growth OD

Measured: normalized growth

COc1cc2c(cc1OC)[C@@H]1C(=O)c3ccc4c(c3O[C@@H]1CO2)CC(C(C)C)O4 (stereo partly drawn)
active: S. cerevisiae deletion strains, locus YKR001C, strain vps1, hits give low values 0.849
inactive: S. cerevisiae deletion strains, locus YKL009W, strain mrt4, hits give low values 1.01 | S. cerevisiae deletion strains, locus YKL068W, hits give low values 0.999 | S. cerevisiae deletion strains, locus YKL085W, strain MDH1 (second series), hits give low values 0.999 | S. cerevisiae deletion strains, locus YKL085W, strain MDH1, hits give low values 0.999 | S. cerevisiae deletion strains, locus YKL160W, strain elf1, hits give low values 0.978 | S. cerevisiae deletion strains, locus YKL190W, strain CNB1, hits give low values 0.998 | S. cerevisiae deletion strains, locus YKR026C, strain gcn3, hits give low values 0.991 | S. cerevisiae deletion strains, locus YKR091W, strain srl3, hits give low values 0.997 | S. cerevisiae deletion strains, locus YLL001W, strain dnm1, hits give low values 0.943 | S. cerevisiae deletion strains, locus YLL026W, hits give low values 0.98 | S. cerevisiae deletion strains, locus YLL041C, strain sdh2, hits give low values 1 | S. cerevisiae deletion strains, locus YLR027C, strain aat2, hits give low values 0.935 | S. cerevisiae deletion strains, locus YLR039C, strain RIC1, hits give low values 0.849 | S. cerevisiae deletion strains, locus YLR058C, strain SHM2, hits give low values 0.987 | S. cerevisiae deletion strains, locus YLR102C, strain apc9, hits give low values 1.01 | S. cerevisiae deletion strains, locus YLR113W, strain HOG1, hits give low values 1.02 | S. cerevisiae deletion strains, locus YLR221C, strain rsa3, hits give low values 0.966 | S. cerevisiae deletion strains, locus YLR258W, strain gsy2, hits give low values 0.985 | S. cerevisiae deletion strains, locus YLR262C, strain YPT6 (second series), hits give low values 0.897 | S. cerevisiae deletion strains, locus YLR262C, strain YPT6, hits give low values 0.822 | S. cerevisiae deletion strains, locus YLR268W, strain sec22, hits give low values 0.976 | S. cerevisiae deletion strains, locus YLR320W, strain mms22, hits give low values 0.923 | S. cerevisiae deletion strains, locus YLR330W, strain CHS5, hits give low values 1 | S. cerevisiae deletion strains, locus YLR342W, strain FKS1 (second series), hits give low values 0.999 | S. cerevisiae deletion strains, locus YLR342W, strain FKS1, hits give low values 0.975 | S. cerevisiae deletion strains, locus YLR357W, strain rsc2, hits give low values 0.958 | S. cerevisiae deletion strains, locus YLR370C, strain arc18, hits give low values 0.984 | S. cerevisiae deletion strains, locus YLR371W, strain rom2, hits give low values 1 | S. cerevisiae deletion strains, locus YLR384C, strain iki3, hits give low values 0.981 | S. cerevisiae deletion strains, locus YLR418C, strain cdc73, hits give low values 0.921 | S. cerevisiae deletion strains, locus YML016C, strain PPZ1, hits give low values 1 | S. cerevisiae deletion strains, locus YML032C, strain rad52, hits give low values 1 | S. cerevisiae deletion strains, locus YML120C, strain ndi1, hits give low values 0.986 | S. cerevisiae deletion strains, locus YML124C, strain tub3, hits give low values 0.999 | S. cerevisiae deletion strains, locus YMR058W, strain fet3, hits give low values 0.983 | S. cerevisiae deletion strains, locus YMR078C, strain ctf18, hits give low values 0.996 | S. cerevisiae deletion strains, locus YMR125W, strain sto1, hits give low values 0.99 | S. cerevisiae deletion strains, locus YMR129W, hits give low values 0.979 | S. cerevisiae deletion strains, locus YMR205C, strain PFK2, hits give low values 0.924 | S. cerevisiae deletion strains, locus YMR223W, strain ubp8, hits give low values 1 | S. cerevisiae deletion strains, locus YMR231W, strain pep5, hits give low values 0.992 | S. cerevisiae deletion strains, locus YMR263W, strain SAP30, hits give low values 1 | S. cerevisiae deletion strains, locus YMR307W, strain GAS1, hits give low values 0.872 | S. cerevisiae deletion strains, locus YNL067W, strain RPL9B, hits give low values 0.993 | S. cerevisiae deletion strains, locus YNL071W, strain lat1, hits give low values 0.93 | S. cerevisiae deletion strains, locus YNL183C, strain NPR1, hits give low values 0.983 | S. cerevisiae deletion strains, locus YNL209W, strain ssb2, hits give low values 0.995 | S. cerevisiae deletion strains, locus YNL233W, strain BNI4, hits give low values 0.986 | S. cerevisiae deletion strains, locus YNL248C, strain rpa49, hits give low values 0.98 | S. cerevisiae deletion strains, locus YNL250W, strain rad50, hits give low values 1 | S. cerevisiae deletion strains, locus YNL271C, strain bni1, hits give low values 1.02 | S. cerevisiae deletion strains, locus YNL298W, strain CLA4, hits give low values 1.01 | S. cerevisiae deletion strains, locus YNL307C, strain MCK1, hits give low values 0.986 | S. cerevisiae deletion strains, locus YNL322C, strain KRE1 (second series), hits give low values 0.985 | S. cerevisiae deletion strains, locus YNR049C, strain mso1, hits give low values 0.997 | S. cerevisiae deletion strains, locus YNR052C, strain pop2, hits give low values 1.01 | S. cerevisiae deletion strains, locus YOL006C, strain TOP1, hits give low values 0.897 | S. cerevisiae deletion strains, locus YOL012C, strain htz1 1.16 | S. cerevisiae deletion strains, locus YOL147C, strain pex11, hits give low values 0.999 | S. cerevisiae deletion strains, locus YOR001W, strain rrp6, hits give low values 0.966 | S. cerevisiae deletion strains, locus YOR061W, strain CKA2, hits give low values 0.998 | S. cerevisiae deletion strains, locus YOR069W, strain VPS5, hits give low values 1.01 | S. cerevisiae deletion strains, locus YOR070C, strain gyp1, hits give low values 0.961 | S. cerevisiae deletion strains, locus YOR080W, strain dia2, hits give low values 0.974 | S. cerevisiae deletion strains, locus YOR083W, strain WHI5, hits give low values 0.98 | S. cerevisiae deletion strains, locus YOR106W, strain vam3, hits give low values 1.02 | S. cerevisiae deletion strains, locus YOR136W, strain idh2, hits give low values 1 | S. cerevisiae deletion strains, locus YOR144C, strain elg1, hits give low values 0.992 | S. cerevisiae deletion strains, locus YOR184W, strain ser1, hits give low values 0.925 | S. cerevisiae deletion strains, locus YOR231W, strain MKK1, hits give low values 1.05 | S. cerevisiae deletion strains, locus YOR265W, strain rbl2, hits give low values 0.989 | S. cerevisiae deletion strains, locus YOR270C, strain vph1, hits give low values 0.939 | S. cerevisiae deletion strains, locus YOR290C, strain snf2, hits give low values 0.989 | S. cerevisiae deletion strains, locus YOR316C, strain cot1, hits give low values 0.999 | S. cerevisiae deletion strains, locus YPL051W, strain arl3, hits give low values 0.941 | S. cerevisiae deletion strains, locus YPL055C, strain LGE1, hits give low values 0.929 | S. cerevisiae deletion strains, locus YPL078C, strain atp4, hits give low values 0.982 | S. cerevisiae deletion strains, locus YPL106C, strain sse1, hits give low values 1 | S. cerevisiae deletion strains, locus YPL240C, strain hsp82, hits give low values 1.01 | S. cerevisiae deletion strains, locus YPL241C, strain CIN2, hits give low values 1 | S. cerevisiae deletion strains, locus YPL256C, strain CLN2, hits give low values 1.05 | S. cerevisiae deletion strains, locus YPR119W, strain clb2, hits give low values 1 | S. cerevisiae deletion strains, locus YPR141C, strain kar3, hits give low values 1 | S. cerevisiae deletion strains, locus YPR163C, strain tif3, hits give low values 1.01 | S. cerevisiae deletion strains, locus YPR167C, strain met16, hits give low values 1 | S. cerevisiae deletion strains, strain wtn01, hits give low values 1.01 | S. cerevisiae strains, strain wild type, hits give low values 0.987
